ADAM10 inh: human ADAM10 inhibitors, primary screen, biochemical, QFRET, HTS; AID 720582, 2013; 370,000 tested, 0.62% active; inhibition, % at 7 µM; recombinant ADAM10, EDANS/DABCYL FRET peptide cleavage, 3 h;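 active means inhibition above a per-campaign cutoff equal to the mean of compounds falling between control-based bounds plus 3 SD, cut at about 20% in these data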;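 further: 0% = DMSO wells while the 100% control is not disclosed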
GRIN3A LBD mod: binders of NR3A ligand-binding domain, primary screen, biophysical, differential scanning fluorimetry, uHTS; NR3A LBD differential scanning fluorimetry, Tm shift; 0% = protein alone, 100% = glycine-bound protein; 340,000 tested, 2.5% active; AID 1259313, 2017; Glutamate receptor ionotropic, NMDA 3A (GRIN3A) ligand-binding domain; Tm shift relative to glycine control, % at 25 µM;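 active means melting temperature shift of at least 10% of the positive control shift, at one fixed dose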
KLK7 zymogen act: proKLK7 zymogen activators, primary screen, biochemical, fluorescence intensity; purified proKLK7, EDANS-DABCYL substrate fluorescence; 100% is mature enzyme control, 0% vehicle; activation, % at 7 µM; 370,000 tested, 0.9% active; AID 652039, 2013;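 active means activation above the mean of all tested compounds plus 3 SD, computed per campaign excluding outliers beyond control limits, cut at about 13% in these data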
rCAG binder: binders of r(CAG) RNA repeats, primary screen, biochemical, fluorescence | r(CAG) RNA repeat, TO-PRO-1 dye displacement fluorescence | inhibition, % at 3 µM | 370,000 tested, 1.3% active | AID 651821, 2012;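 active means inhibition above the plate cutoff, the mean of all test compounds on that plate plus 3 SD, cut at about 35% in these data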;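 further: 0% = DMSO alone and 100% = 100 µM mitoxantrone as full dye displacement; higher means more dye released from RNA so lower well fluorescence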
ADAM17 inh: ADAM17 inhibitors, primary screen, biochemical, QFRET; recombinant ADAM17, EDANS/DABCYL FRET peptide cleavage; inhibition, % at 6.95 µM; 370,000 tested, 0.83% active; AID 720648, 2013;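 active means inhibition above the mean of compounds lying between control limits plus 3 SD, set per campaign, cut at about 8.5% in these data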;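 further: 0% = DMSO-only wells as the low control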
Target sequence (P78536 215-824 limits assumed): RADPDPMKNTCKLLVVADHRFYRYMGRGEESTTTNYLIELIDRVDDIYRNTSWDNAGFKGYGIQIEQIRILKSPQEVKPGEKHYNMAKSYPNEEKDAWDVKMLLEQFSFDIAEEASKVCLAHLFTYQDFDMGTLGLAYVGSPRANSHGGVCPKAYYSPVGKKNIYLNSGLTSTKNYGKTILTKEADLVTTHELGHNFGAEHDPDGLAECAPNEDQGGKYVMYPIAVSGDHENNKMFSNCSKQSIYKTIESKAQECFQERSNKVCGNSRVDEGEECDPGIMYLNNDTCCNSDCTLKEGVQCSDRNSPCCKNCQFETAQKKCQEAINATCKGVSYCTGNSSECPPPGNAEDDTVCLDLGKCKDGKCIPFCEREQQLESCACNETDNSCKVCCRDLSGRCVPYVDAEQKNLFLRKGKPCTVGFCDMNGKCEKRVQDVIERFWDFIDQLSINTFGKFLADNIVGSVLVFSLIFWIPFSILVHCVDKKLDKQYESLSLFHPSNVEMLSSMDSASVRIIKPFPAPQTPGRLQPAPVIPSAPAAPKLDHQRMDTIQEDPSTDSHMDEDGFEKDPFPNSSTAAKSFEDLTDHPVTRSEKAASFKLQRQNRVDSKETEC
AHR act: AHR activators, primary screen, cell-based, luminescence, luciferase reporter, human. Aryl hydrocarbon receptor (Homo sapiens), P35869. AHR-responsive luciferase reporter cells. activation, % at 5 µM. 320,000 tested, 2.5% active; in the data active means activation above about 47%;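 further: 0% = vehicle wells and 100% = reference agonist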
Starred values were filed as active, the others as inactive; . = no result given. Shown are actives, neighbours in structure and some others; about 7% of the full set was active somewhere.

SMILES	ADAM10 inh	GRIN3A LBD mod	KLK7 zymogen act	rCAG binder	ADAM17 inh	AHR act
COc1ccc(C(=O)Nc2ccc3[nH]ccc3c2)cc1	-2	31*	0	0	-1	-7
CC(C)(C)OC(=O)N1CCC2CCN(S(C)(=O)=O)CC21 (stereo not given)	-9	.	0	0	-6	.
Cc1noc(C)c1C(=O)N1CCC(n2nnc3ncccc32)CC1	-2	.	0	0	1	.
COc1ccc(C(=O)Cn2c(=N)n(C)c3ccccc32)cc1	0	1	1	8	-3	76*
CCOC(=O)C1=C(CC)Nc2ccccc2N=C1NC(=O)c1cc(S(=O)(=O)N(C)C)ccc1Cl	-6	17*	0	3	-6	2
O=C(Nc1ccc(F)c(C(F)(F)F)c1)Nc1nnc(-c2ccncc2)s1	-114	.	.	.	-32	.
COc1ccc(/C=N/NC(=O)c2cccc(Br)c2)cc1CSc1ccccn1	1	8	0	8	-2	56*
O=C1c2cccc3c([N+](=O)[O-])ccc(c23)C(=O)N1CCc1ccccn1	-1	0	0	-1	-1	12
O=C(c1cc(-c2ccc(O)cc2)on1)N1CCN(c2ccccc2)CC1	-1	12*	0	2	1	11
COc1ccccc1Nc1nc(-c2sc(NC(=O)C(C)(C)C)nc2C)cs1	7	1	-1	22	1	29
Cc1ccc(C)c(NC(=O)CN2C(=O)CCSc3ccccc32)c1	-5	.	1	4	6	.
CCNc1sc(C(=O)c2cccs2)c(N)c1-c1nc2ccccc2s1	6	21*	-1	24	0	55*
Cc1cc(=O)[nH]c(/N=C(\N)Nc2ccc(SC(F)F)cc2)n1	-11	1	0	-2	-7	68*
CC(C)C[C@H]1CN(CCCC[C@H]2CNC(=O)C(=O)N2CCc2ccccc2)C(=O)C(=O)N1Cc1ccccc1	0	.	1	0	-2	.
O=C(Nc1ccc(Cl)cc1)Nc1ccc2c(c1)N1CCN=C1S2	-6	14*	-1	24	-1	6
COc1cccc(C2=CC(c3ccc(OC)c(OC)c3OC)n3nnnc3N2)c1 (stereo not given)	-6	1	6	4	-1	9
Cn1cccc1/C=C1\SC(=S)N(NC(=O)c2ccccc2)C1=O	7	-7	1	-6	5	0
COc1ccc(C(=O)CC(=O)c2ccccc2O)cc1OC	-358	15*	4	2	-131	-2
NC(N)=NN=C1c2ccccc2-c2ccccc21	-6	23*	-1	8	-1	41
CCSc1ccc(NC(=O)c2cccnc2)cc1	8	7	-1	7	1	-1
OC1CCCCC1	-15	0	0	1	-4	0
COc1ccc(OC)c(NC(=O)c2[nH]c(C)c(C(C)=O)c2C)c1	-7	0	1	-2	-4	75*
O=C(NC(C(=O)N/N=C/c1cccnc1)c1n[nH]c(=O)c2ccccc12)c1ccccc1 (stereo not given)	12	-2	-1	2	1	7
O=C(NCCc1ccccc1)C1CCCN(c2cnccn2)C1 (stereo not given)	-51	0	-1	-2	-18	64*
O=C(NCCc1nc2ccccc2[nH]1)c1cc([N+](=O)[O-])cc([N+](=O)[O-])c1	0	11*	0	0	-1	3
SMILES	ADAM10 inh	GRIN3A LBD mod	KLK7 zymogen act	rCAG binder	ADAM17 inh	AHR act
CCCCCC(=O)Nc1cccc(C2=NOC3(C2)C[C@H](C(N)=O)N(C(=O)[C@H]2CCC(=O)N2)C3)c1 (stereo not given in full)	3	12*	0	1	-4	0
COc1ccccc1N1CCN(N=Cc2ccccc2Br)CC1	-12	.	0	0	-4	.
O=C(c1ccccc1)n1ccc2ccccc21	2	6	-2	0	-1	62*
O=C(Nc1ccccc1F)c1oc2ccccc2c1NC(=O)C1CC1	-3	0	0	1	-1	57*
c1ccc2sc(-c3csc4c3CCNC4)nc2c1	-16	.	.	.	-8	.
COC(=O)[C@]12C[C@H](CC(=O)NCCCN3CCCC3=O)C(=O)N(Cc3cccc4ccccc34)C1=C[C@H](C1CCCC1)O[C@@H]2C	5	.	0	4	0	.
CNc1oc(C)nc1S(=O)(=O)c1ccccc1	2	15*	1	1	-2	2
CCN(CC)Cc1cc(Nc2c3ccccc3nc3c4ccccc4n(C)c23)cc(CN(CC)CC)c1O	-325	0	23*	13	-93	.
N#Cc1c(NC(=O)CSc2ncccn2)oc(-c2ccccc2)c1-c1ccccc1	0	-7	1	28	2	4
O=C(NCC1COc2ccccc2O1)c1cccc(S(=O)(=O)N2CCOCC2)c1 (stereo not given)	-2	2	-1	1	0	1
CCOc1ccc(N2C(=O)/C(=C\c3ccc(OC)c(O)c3)S(=O)(=O)C2c2cccc([N+](=O)[O-])c2)cc1 (stereo not given)	2	1	0	8	-2	4
COCC(=O)OCC(=O)N1N=C(c2ccc(Cl)cc2)CC1c1ccco1 (stereo not given)	5	0	0	-4	-3	-4
Cc1ccc(NC(=S)Nc2ccc(-c3nnc4n3CCCCC4)cc2)cc1C	-3	.	0	-1	-3	.
CCn1c(O)c(/C=C2\C=Nc3ccccc32)sc1=Nc1ccc(C)cc1	2	18*	0	6	0	0
CCN(CC)C(=O)Cn1c2ccccc2c2nc3n(c(=O)c21)CCS3	-155	.	.	.	-45	.
Cc1ccc(-c2[nH]c3cc(C(N)=O)ccc3c(=O)c2O)cc1	-265	0	-154	7	-58	66*
COc1ccccc1NC(=O)c1cc2ccccc2o/c1=N\O	-1	-7	1	6	-5	67*
